PubChem BioAssay (NCATS)
Records with an inconclusive call do not appear. Unless noted, calls follow the shape of the dose curve; as a rule, active = well fitted curve in either direction with a large enough effect (not every such curve was filed as active); inconclusive = small, poorly fitted or top-dose-only effect, or another doubt; inactive = flat fitted curve, though single readings scatter.

How the values were obtained:
[1] = AP1 Signaling Pathway (AID 357); conditions: ME-180 AP-1-bla reporter, EGF-induced, beta-lactamase ratio, 5 h; at 17.2 µM (top of the series) unless noted;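 also: ME-180 reporter cells stimulated with EGF at its EC50 level; % is scaled to controls: 0 for no effect and ±100 for the full control effect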
In short: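 A ratiometric CCF4 readout (405 nm excitation; 460 and 530 nm emission) quantified AP-1-driven beta-lactamase in ME-180 cells after 5 h with compound and EC50 EGF; AC50 values were derived for activators and inhibitors.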

[2] = NFAT Signaling Pathway (AID 444); conditions: Jurkat NFAT-bla M1, carbachol, beta-lactamase ratio, 5 h; at 17.2 µM (top of the series) unless noted;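 also: carbachol stimulus at about its EC50 of 1 µM final; % is scaled to controls: 0 for no effect and ±100 for the full control effect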
In short: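 Read-out: CCF4 FRET ratio (460 nm/530 nm) after 1 h RT dye loading, used for %activity and AC50 from titration series. Cells: Jurkat NFAT-β-lactamase/M1 line, treated with compound plus 1 uM carbachol for 5 h, 37 °C.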

[3] = Stat Signaling Pathway (AID 446); conditions: ME-180 SIE beta-lactamase reporter, IL-6 stimulated, 5 h; at 17.2 µM (top of the series) unless noted;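 also: ME-180 cervical cancer cells given 40 pM IL-6 alongside compound; SIE-controlled beta-lactamase reporter measured as 460/530 nm FRET emission ratio; % is scaled to controls: 0 for no effect and ±100 for the full control effect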
In short: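 Emission at 460 and 530 nm (excitation 405 nm) reports SIE-controlled beta-lactamase in ME-180 cells. Cells received compound with 40 pM IL-6 for 5 hrs at 37 C; data scaled between 300 pM IL-6 and 125 nM JAK-inhibitor controls.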

[4] = biological target: Glucocorticoid receptor (Homo sapiens) (UniProt P04150); assay: GR-GFP Redistribution (AID 450;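 active = compounds whose dose series gives a full or clear partial fitted curve of increased nuclear translocation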; also: potency is read from the fitted curve at half-maximal effect)
[5] = qHTS Assay for Identification of Small Molecule Agonists for Hypoxia Response Element Signaling Pathway (AID 914; active = well fitted activation curve with a large enough effect in the signal ratio, with a control signal flat, not every such curve was filed as active; the % refers to the signal ratio; also: % of control where 0% means no effect); conditions: ME-180 (cervical carcinoma) HRE-bla reporter, beta-lactamase ratio, CoCl2, 17 h; activation: active compounds read high
In short: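 Compounds in a titration series were added to ME-180 reporter cells alongside an EC50 level of CoCl2. After 17 hours, beta-lactamase activity was read as the 460nm/530nm emission ratio of CCF4, giving AC50 values.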

Sequence of Glucocorticoid receptor (Homo sapiens) (P04150 whole entry, looked up): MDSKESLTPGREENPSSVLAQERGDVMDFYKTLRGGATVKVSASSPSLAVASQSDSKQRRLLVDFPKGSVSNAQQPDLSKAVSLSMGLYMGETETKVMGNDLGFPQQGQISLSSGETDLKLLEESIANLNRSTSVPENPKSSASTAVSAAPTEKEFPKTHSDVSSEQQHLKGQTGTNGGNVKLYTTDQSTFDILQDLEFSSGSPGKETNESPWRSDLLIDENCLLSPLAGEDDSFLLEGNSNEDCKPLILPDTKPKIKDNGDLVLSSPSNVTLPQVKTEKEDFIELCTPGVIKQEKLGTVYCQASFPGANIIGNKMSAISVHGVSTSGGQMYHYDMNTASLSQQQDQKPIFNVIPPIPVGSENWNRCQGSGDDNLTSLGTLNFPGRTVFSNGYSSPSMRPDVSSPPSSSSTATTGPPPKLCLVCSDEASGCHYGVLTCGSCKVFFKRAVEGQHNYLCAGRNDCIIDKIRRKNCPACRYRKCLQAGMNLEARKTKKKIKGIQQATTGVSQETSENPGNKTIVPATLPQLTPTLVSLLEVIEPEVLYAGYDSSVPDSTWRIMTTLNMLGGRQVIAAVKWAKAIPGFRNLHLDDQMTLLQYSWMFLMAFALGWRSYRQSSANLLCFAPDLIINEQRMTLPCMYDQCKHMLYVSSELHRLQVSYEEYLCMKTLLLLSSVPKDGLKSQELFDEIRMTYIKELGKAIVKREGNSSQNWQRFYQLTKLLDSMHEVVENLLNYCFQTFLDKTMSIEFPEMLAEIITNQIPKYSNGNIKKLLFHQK

O=C(O)C(Cc1c[nH]c2ccccc12)NS(=O)(=O)c1cccc2nsnc12 (stereo not given)
inactive: activity change, negative = inhibition [1] 4.19% | activity change, negative = inhibition [2] 3.61% | activity, negative = inhibition [3] 6.46% | Potency [4] > 20.6 µM | activation [5] -7.91%

COC(=O)C1=C(N)Oc2cc(C)[nH]c(=O)c2C1c1ccncc1 (stereo not given)
inactive: activity change, negative = inhibition [1] -8.66% | activity change, negative = inhibition [2] 2.47% | activity, negative = inhibition [3] -7.56% | Potency [4] > 20.6 µM | activation [5] 2.44%

CCOc1ccc(-c2nnc3sc(-c4ccccc4OC)nn23)cc1
inactive: activity change, negative = inhibition [1] 18% | activity change, negative = inhibition [2] -19.8% | activity, negative = inhibition [3] 5.75% | Potency [4] > 20.6 µM | activation [5] -10.9%

CN(C=C1C(=O)CC(C)(C)CC1=O)CCN1CCNCC1
inactive: activity change, negative = inhibition [1] 19.5% | activity change, negative = inhibition [2] -19.2% | activity, negative = inhibition [3] 4.61% | Potency [4] > 20.6 µM | activation [5] -4.98%

CCCCOc1ccccc1C(=O)NCCCCCC(=O)O
inactive: activity change, negative = inhibition [1] 10.2% | activity change, negative = inhibition [2] 11.6% | activity, negative = inhibition [3] 2.29% | Potency [4] > 20.6 µM | activation [5] 8%

COCCCn1c(C)nc2c(c1=O)c1nc3ccccc3nc1n2CCc1ccccc1
inactive: activity change, negative = inhibition [1] -6.69% | activity change, negative = inhibition [2] -1.98% | activity, negative = inhibition [3] -10% | Potency [4] > 20.6 µM | activation [5] -19.8%

Cc1cc(=O)oc(C)c1C(=O)Nc1cccc2nonc12
inactive: activity change, negative = inhibition [1] -1.38% | activity change, negative = inhibition [2] 11.1% | activity, negative = inhibition [3] -0.713% | Potency [4] > 20.6 µM | activation [5] 1.4%

CCOc1ccc(C2C(C#N)=C(N)SC(N)=C2C#N)cc1OC
inactive: activity change, negative = inhibition [1] 0.186% | activity change, negative = inhibition [2] 10.8% | activity, negative = inhibition [3] -5.25% | Potency [4] > 20.6 µM | activation [5] -15.3%

COc1ccc(C2CC(=O)c3sc(N)nc3C2)cc1 (stereo not given)
inactive: activity change, negative = inhibition [1] -9.21% | activity change, negative = inhibition [2] 5.45% | activity, negative = inhibition [3] 3.6% | Potency [4] > 20.6 µM | activation [5] -11%

CSc1cc(C)nc(N(C)C(C)=O)n1
inactive: activity change, negative = inhibition [1] 16.9% | activity change, negative = inhibition [2] -4.07% | activity, negative = inhibition [3] -0.18% | Potency [4] > 20.6 µM | activation [5] 14.1%
